TDP1 cell noCPT: qHTS for Inhibitors of human tyrosyl-DNA phosphodiesterase 1 (TDP1): qHTS in cells in absence of CPT; DT40 Tdp1-/- hTDP1 cells, no CPT, ATP luminescence, 48 h; Potency, µM (top dose mostly 46.2 µM), without a hit: at the top dose activity change, negative = growth inhibition, usual class: inhibitors; 15% of 420,000 active; note: nearly all actives have a fitted effect of over 55% in size
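DT40 Tdp1-/-;hTDP1 cells, no CPT (DMSO vehicle only), 400 cells/well; compounds pin-transferred; ≥48 hr, 37 °C; CellTiter-Glo 30 min RT dark, luminescence read.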
TDP1 cell CPT: qHTS for Inhibitors of human tyrosyl-DNA phosphodiesterase 1 (TDP1): qHTS in cells in presence of CPT. chicken DT40 Tdp1-/-;hTDP1 cells + 20 nM CPT, ATP luminescence, 48 h. Potency, µM (titrated, usually from 46.2 µM), inactives show at the top dose activity change, negative = growth inhibition, hits mostly inhibitors. 12% of 420,000 active. AID 686979, 2013; note: nearly all actives have a fitted effect of over 55% in size
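Chicken DT40 Tdp1-/- cells complemented with human TDP1, 400 cells/well, exposed to compounds plus 20 nM camptothecin for at least 48 h at 37 C; viability read as ATP content by CellTiter-Glo luminescence.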
KB-V1 MDR tox: qHTS assay for MDR1-selective chemotherapeutics: Primary screen using the drug-selected MDR subline cells KB-V1. KB-V1 MDR cells viability, CellTiter-Glo, 72 h. Potency, µM (titrated, usually from 46.1 µM), actives largely listed as cytotoxic. 3.4% of 400,000 active; note: nearly all actives have a fitted effect of over 60% in size
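KB-V1 MDR subline cells in DMEM (phenol-red free, 10% FBS) exposed to compounds in qHTS concentration series for 72 h at 37 degrees C. Viability read by CellTiter-Glo luminescence; concentration-effect curves fitted after normalization and correction.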
HT1080-NT tox: qHTS for induction of synthetic lethality in tumor cells producing 2HG: qHTS for the HT-1080-NT fibrosarcoma cell line. HT-1080-NT fibrosarcoma viability, CellTiter-Glo ATP luminescence, 48 h. Potency, µM (titrated, usually from 46.1 µM), for the others: top-dose activity, negative = less viability, most hits filed as cytotoxic. 1.6% of 360,000 active. AID 686970, 2013;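 note: NT is the 2HG producing partner of a matched IDH1 knockdown line; 0% = DMSO-treated cells and -100% = media-only wells without cells; nearly all actives have a fitted effect of over 55% in size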
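Read-out is CellTiter-Glo luminescence after 10 minutes at room temperature, following 48 hours' compound treatment of HT-1080-NT cells (750 cells/well, RPMI, 5% FBS, 37 degrees C).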
HT1080 IDH1KD tx: qHTS for induction of synthetic lethality in tumor cells producing 2HG: qHTS for the HT-1080-IDH1KD cell line. HT-1080 IDH1 knockdown viability, ATP luminescence, 48 h. AID 686971, 2013. Potency, µM (series often up to 46.1 µM), inactives show at the top dose activity, negative = toxicity, hits mostly cytotoxic. 2% of 360,000 active;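 note: 0% = DMSO wells and -100% = cell-free medium wells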
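HT-1080-IDH1KD cells (IDH1 knocked down), 750/well in RPMI with 5% FBS, treated with compound 48 h at 37 degrees C. Viability by CellTiter-Glo luminescence, normalised to DMSO and no-cell wells; concentration-response curves classed.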
KB-3-1 cytotox: qHTS assay for MDR1-selective chemotherapeutics: Primary screen using the parental adenocarcinoma cell KB-3-1; KB-3-1 viability, CellTiter-Glo ATP luminescence, 72 h; Potency, µM (titrated, usually from 46.1 µM), usual class: cytotoxic; 1.4% of 400,000 active; AID 1347075, 2019; note: nearly all actives have a fitted effect of over 60% in size
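Luminescent ATP read-out (CellTiter-Glo) measures survival of drug-naive KB-3-1 cells after 72 h compound exposure at 37 °C. Titration series was screened from lowest to highest concentration, with DMSO vehicle plates as background controls.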
Active calls of the source: *; [ ] = dose if it differs, or a comment. In the library only some 19% were active in any assay of this set; here they are far more common. Calls come from the whole dose curve; as a rule, active = well fitted curve in the direction sought with a large enough effect; inconclusive = small, poorly fitted or top-dose-only effect, or another doubt; inactive = no such curve, though single readings can be large; an effect the other way counts as inactive or inconclusive. Unless noted, % is set by controls: 0 for no effect and ±100 for the full control effect; potency is the fitted concentration of half-maximal effect.

What do the screens show for `CCCCN(Cc1cc2cc(OC)ccc2[nH]c1=O)S(=O)(=O)c1ccc(C)cc1`?
TDP1 cell noCPT: 7.3µM*; TDP1 cell CPT: 10µM*; KB-V1 MDR tox: inactive; HT1080-NT tox: inconclusive; HT1080 IDH1KD tx: -28%; KB-3-1 cytotox: inconclusive

Results for COc1ccc(-c2n(CC(=O)OC3CC(C)CCC3C(C)C)c3ccccc3[n+]2C)cc1 (configuration not stated) ?
TDP1 cell noCPT: 0.41µM*; TDP1 cell CPT: 0.46µM*; KB-V1 MDR tox: inconclusive; HT1080-NT tox: 6.5µM*; HT1080 IDH1KD tx: 5.8µM*; KB-3-1 cytotox: inconclusive

How did Cc1cccc(C(CC(=O)N2CCCCC2)c2ccccc2)c1O (configuration not stated) do in these assays?
TDP1 cell noCPT: -5%; TDP1 cell CPT: 19%; KB-V1 MDR tox: inactive; HT1080-NT tox: 9%; HT1080 IDH1KD tx: 4%; KB-3-1 cytotox: inactive

Results for CCOC(=O)c1cccc(NC(=O)c2cnc3ccccc3n2)c1 ?
TDP1 cell noCPT: 26µM*; TDP1 cell CPT: inconclusive; KB-V1 MDR tox: inconclusive; HT1080-NT tox: 14%; HT1080 IDH1KD tx: 17%[9.24 µM]; KB-3-1 cytotox: inactive

How did O=C(Nc1ccc(Cl)cn1)c1cccc(F)c1 do in these assays?
TDP1 cell noCPT: 4.6µM*; TDP1 cell CPT: 7.3µM*; KB-V1 MDR tox: 3.7µM*; HT1080-NT tox: inconclusive; HT1080 IDH1KD tx: 8.2µM*; KB-3-1 cytotox: 6.5µM*

How did COc1cccc(-c2noc(COc3cccc(C)c3C)n2)c1 do in these assays?
TDP1 cell noCPT: -14%; TDP1 cell CPT: -2%; KB-V1 MDR tox: inconclusive; KB-3-1 cytotox: inactive

Results for Cc1cccc(NC(=O)CC(=O)Nc2cccc(C)c2)c1 ?
TDP1 cell noCPT: -4%; TDP1 cell CPT: 0%; KB-V1 MDR tox: inactive; HT1080-NT tox: -10%; HT1080 IDH1KD tx: -14%; KB-3-1 cytotox: inactive

How did COc1cccc(OC)c1C(=O)N1CCN(Cc2ccccc2C(F)(F)F)CC1 do in these assays?
TDP1 cell noCPT: inconclusive; TDP1 cell CPT: inconclusive; KB-V1 MDR tox: inactive; HT1080-NT tox: -17%; HT1080 IDH1KD tx: -12%; KB-3-1 cytotox: inactive

What do the screens show for `O=C(c1ccc(CNS(=O)(=O)c2ccc(Br)cc2)cc1)N1CCCCC1`?
TDP1 cell noCPT: inconclusive; TDP1 cell CPT: inconclusive; KB-V1 MDR tox: inactive; HT1080-NT tox: -1%; HT1080 IDH1KD tx: -3%; KB-3-1 cytotox: inactive

What do the screens show for `S=c1nc(-c2csc3c2CCCC3)[nH][nH]1`?
TDP1 cell noCPT: 16µM*; TDP1 cell CPT: 16µM*; KB-V1 MDR tox: inactive; HT1080-NT tox: 6%; HT1080 IDH1KD tx: -10%; KB-3-1 cytotox: inactive

What do the screens show for `COc1cccc(/C=C/C(=O)O)c1C(C)C`?
TDP1 cell noCPT: 4%; TDP1 cell CPT: -2%

How did CC(C)(C)OC(=O)N1CCC(c2c(C(=O)NCc3ccco3)cnn2-c2ccccc2)CC1 do in these assays?
TDP1 cell noCPT: inconclusive; TDP1 cell CPT: inconclusive; KB-V1 MDR tox: inactive; KB-3-1 cytotox: inactive

Results for O=C(NCCc1ccccc1)c1ccc2c(c1)N(Cc1ccccc1F)C(=O)c1ccccc1S2=O (configuration not stated) ?
TDP1 cell noCPT: inconclusive; TDP1 cell CPT: inconclusive; KB-V1 MDR tox: inactive; KB-3-1 cytotox: inactive

What do the screens show for `O=S(=O)(Cc1cc(NCc2ccccc2)nc(-c2ccccn2)n1)c1ccccc1`?
TDP1 cell noCPT: 4.6µM*; TDP1 cell CPT: 4.6µM*; KB-V1 MDR tox: inactive; HT1080-NT tox: 2%; HT1080 IDH1KD tx: 3%; KB-3-1 cytotox: inactive

How did COC(=O)c1cccc(NC(=O)c2ccc3c(c2)C(=O)N(C(C)(C)C)C3=O)c1 do in these assays?
TDP1 cell noCPT: inconclusive; TDP1 cell CPT: -5%; KB-V1 MDR tox: inactive; HT1080-NT tox: -4%; HT1080 IDH1KD tx: -1%; KB-3-1 cytotox: inactive

How did CC1=C(C(=O)N(C)C)CC(CC(=O)NC2CCCC2)C(=O)N1Cc1ccccc1 (configuration not stated) do in these assays?
TDP1 cell noCPT: 3%; TDP1 cell CPT: 2%; KB-V1 MDR tox: inactive; HT1080-NT tox: 11%; HT1080 IDH1KD tx: 1%; KB-3-1 cytotox: inactive

Results for COc1ccc(CNC(=O)Cc2c(C)c3ccc(O)cc3oc2=O)cc1 ?
TDP1 cell noCPT: -2%; TDP1 cell CPT: 3%; KB-V1 MDR tox: inactive; KB-3-1 cytotox: inactive

What do the screens show for `Cc1ccc(NC(=O)c2cccc(S(=O)(=O)N(C)c3ccccc3)c2)cc1S(=O)(=O)N1CCOCC1`?
TDP1 cell noCPT: 23µM*; TDP1 cell CPT: 23µM*; KB-V1 MDR tox: 5.2µM*; HT1080-NT tox: -4%; HT1080 IDH1KD tx: -15%; KB-3-1 cytotox: inconclusive

What do the screens show for `Cc1cccc(NC(=O)Cn2c(=O)ccc3cc(S(=O)(=O)N4CCCC4)ccc32)c1C`?
TDP1 cell noCPT: 16µM*; TDP1 cell CPT: inconclusive; KB-V1 MDR tox: inactive; KB-3-1 cytotox: inactive

Results for Cc1cccc(NC(NC(=O)c2ccccc2[N+](=O)[O-])C(Cl)(Cl)Cl)c1 (configuration not stated) ?
TDP1 cell noCPT: inconclusive; TDP1 cell CPT: -29%; KB-V1 MDR tox: 23µM*; HT1080-NT tox: 10%; HT1080 IDH1KD tx: 0%; KB-3-1 cytotox: inactive

What do the screens show for `O=C(Nc1ccc2c(c1)oc1ccccc12)C1CC1`?
TDP1 cell noCPT: 9.2µM*; TDP1 cell CPT: 15µM*; KB-V1 MDR tox: inactive; HT1080-NT tox: 7%; HT1080 IDH1KD tx: 3%; KB-3-1 cytotox: inactive

Compound activity deposited in PubChem BioAssay by National Center for Advancing Translational Sciences (NCATS).
